Measurements as given in PubChem BioAssay AID1159580 (chemical genetic matrix, 2015).
About 2,000 (36%) of roughly 5,500 compounds were called active. Another 18% or so got no clear call; they are omitted. Cut-off read from the data, not from the text of the source: active = normalized growth mostly below about 0.91 (no sharp cut-off); inconclusive = no clear call, values can overlap the other calls; inactive = mostly above about 0.92. The list shows a part of the results.

Experiment: chemical genetic growth profiling, strain panel (AID 1159580);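 note: tested at 20 µM; growth read once vehicle control cultures reached saturation at 30 °C; 1 = growth at the plate median or of vehicle wells; lower values mean less growth of the strain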
Settings: S. cerevisiae deletion strains, growth OD

Measured: normalized growth

CCN[C@@H]1C[C@H](N)[C@@H](O[C@H]2OC(CN)=CC[C@H]2N)[C@H](O)[C@H]1OC1OC[C@](C)(O)[C@H](NC)[C@H]1O (stereo not given in full)
inactive: locus YAL021C, strain ccr4, active compounds read low 0.983 | locus YAL026C, strain drs2, active compounds read low 0.995 | locus YAL030W, strain snc1, active compounds read low 1.01 | locus YBL061C, strain skt5, active compounds read low 1 | locus YBR009C, strain hhf1, active compounds read low 1.02 | locus YBR023C, strain chs3, active compounds read low 1 | locus YBR171W, strain sec66, active compounds read low 0.996 | locus YBR231C, strain swc5, active compounds read low 1.01 | locus YBR279W, strain paf1, active compounds read low 1.01 | locus YCL011C, strain gbp2, active compounds read low 0.977 | locus YCL016C, strain dcc1, active compounds read low 1 | locus YCL061C, strain MRC1, active compounds read low 0.989 | locus YCL069W, strain vba3, active compounds read low 0.994 | locus YCR088W, strain abp1, active compounds read low 0.983 | locus YDL005C, strain med2, active compounds read low 1 | locus YDL040C, strain nat1, active compounds read low 1.01 | locus YDR001C, strain nth1, active compounds read low 0.985 | locus YDR069C, strain doa4, active compounds read low 1.01 | locus YDR137W, strain rgp1, active compounds read low 0.96 | locus YDR159W, strain sac3, active compounds read low 1.01 | locus YDR195W, strain ref2 0.993 | locus YDR297W, strain sur2, active compounds read low 0.998 | locus YDR334W, strain swr1, active compounds read low 0.979 | locus YDR335W, strain msn5, active compounds read low 0.986 | locus YDR392W, strain spt3, active compounds read low 0.998 | locus YEL003W, strain gim4, active compounds read low 0.989 | locus YEL037C, strain rad23, active compounds read low 0.948 | locus YEL061C, strain CIN8 (second series), active compounds read low 0.981 | locus YER015W, strain faa2, active compounds read low 1.02 | locus YER016W, strain bim1, active compounds read low 0.997 | locus YER111C, strain swi4, active compounds read low 0.994 | locus YER155C, strain BEM2 (second series), active compounds read low 1.01 | locus YFR010W, strain ubp6, active compounds read low 0.975 | locus YGL167C, strain pmr1, active compounds read low 0.998 | locus YGL173C, strain kem1, active compounds read low 1 | locus YGL227W, strain vid30, active compounds read low 0.995 | locus YGL240W, strain doc1, active compounds read low 1.01 | locus YGL253W, strain hxk2, active compounds read low 0.995 | locus YHR013C, strain ard1, active compounds read low 1.02 | locus YHR027C, strain rpn1, active compounds read low 0.999 | locus YHR030C, strain SLT2, active compounds read low 0.97 | locus YHR079C, strain IRE1, active compounds read low 1.02 | locus YHR142W, strain chs7, active compounds read low 0.946 | locus YJL092W, strain hpr5, active compounds read low 0.984 | locus YJL095W, strain BCK1 (second series), active compounds read low 1.01 | locus YJL095W, strain BCK1, active compounds read low 0.972 | locus YJL115W, strain asf1, active compounds read low 0.998 | locus YJL129C, strain trk1, active compounds read low 0.989 | locus YJL154C, strain vps35, active compounds read low 0.996 | locus YJL164C, strain tpk1, active compounds read low 0.996 | locus YJL166W, strain qcr8, active compounds read low 1.01 | locus YJL187C, strain SWE1, active compounds read low 1 | locus YJR066W, strain TOR1, active compounds read low 0.947 | locus YKL160W, strain elf1, active compounds read low 0.986 | locus YKR026C, strain gcn3, active compounds read low 0.978 | locus YKR091W, strain srl3, active compounds read low 0.995 | locus YLL001W, strain dnm1, active compounds read low 0.981 | locus YLL026W, active compounds read low 1.01 | locus YLL041C, strain sdh2, active compounds read low 0.988 | locus YLR027C, strain aat2, active compounds read low 1.01 | locus YLR113W, strain HOG1, active compounds read low 0.953 | locus YLR221C, strain rsa3, active compounds read low 0.987 | locus YLR258W, strain gsy2, active compounds read low 1 | locus YLR262C, strain YPT6 (second series), active compounds read low 1 | locus YLR320W, strain mms22, active compounds read low 1.01 | locus YLR342W, strain FKS1, active compounds read low 0.997 | locus YLR357W, strain rsc2, active compounds read low 0.986 | locus YLR370C, strain arc18, active compounds read low 0.994 | locus YLR384C, strain iki3, active compounds read low 1 | locus YML120C, strain ndi1, active compounds read low 0.983 | locus YMR058W, strain fet3, active compounds read low 0.986 | locus YMR125W, strain sto1, active compounds read low 1 | locus YMR129W, active compounds read low 0.994 | locus YMR205C, strain PFK2, active compounds read low 1.03 | locus YMR231W, strain pep5, active compounds read low 1 | locus YNL071W, strain lat1, active compounds read low 1 | locus YNL183C, strain NPR1, active compounds read low 0.935 | locus YNL209W, strain ssb2, active compounds read low 1 | locus YNL248C, strain rpa49, active compounds read low 0.949 | locus YNL322C, strain KRE1 (second series), active compounds read low 0.995 | locus YNR049C, strain mso1, active compounds read low 0.995 | locus YOR001W, strain rrp6, active compounds read low 0.982 | locus YOR070C, strain gyp1, active compounds read low 0.996 | locus YOR080W, strain dia2, active compounds read low 0.998 | locus YOR083W, strain WHI5, active compounds read low 0.995 | locus YOR106W, strain vam3, active compounds read low 0.985 | locus YOR231W, strain MKK1, active compounds read low 0.986 | locus YOR265W, strain rbl2, active compounds read low 1 | locus YOR270C, strain vph1, active compounds read low 0.939 | locus YOR290C, strain snf2, active compounds read low 0.987 | locus YPL051W, strain arl3, active compounds read low 1 | locus YPL078C, strain atp4, active compounds read low 0.972 | locus YPL106C, strain sse1, active compounds read low 1 | locus YPL240C, strain hsp82, active compounds read low 0.986 | locus YPL256C, strain CLN2, active compounds read low 0.963
